From PubChem BioAssay (NCATS)
Records with an inconclusive call do not appear. Activity calls are given as the source filed them. Calls follow the shape of the full dose curve.

Test: Primary qHTS to identify inhibitors of SARS-CoV-2 cell entry (AID 1645846); also: nearly all actives have a fitted effect of over 45% in size
Settings: SARS-CoV-2 pseudovirus cell entry assay, luminescence; activity change, negative = inhibition: at 57.1 µM (top of the series) unless noted; series mostly up to 57.1 µM
Excerpt: Assay Provider: Wei Zheng, Ph.D.
National Center for Advancing Translational Sciences, National Institute of Health, Rockville, MD.
SARS-CoV-2 spike protein, within the viral envelope, mediates viral attachment and infection of host cells. The SARS-CoV-2 spike protein specifically binds to the host receptor ACE2 (Angiotensin-converting enzyme 2). This interaction promotes endocytosis of the viral particle, additional events lead to viral-host cell membrane fusion and release of the viral contents, allowing viral replication.
While SARS-CoV-2 requires BSL-3 facilities for live virus work, pseudotyped partices (PP) that incorporate SARS-CoV-2 spike proteins without replication elements could facilitate studies on viral entry mechanisms in a BSL-2 setting. This PP cell entry assay could also enable screening of small molecule compound libraries in BSL-2 setting to identify inhibitors of SARS-CoV-2 cell entry.
PROTOCOL TABLE (format as described by Inglese J, Shamu CE and Guy RK. 2007)
SEQUENCE No. (e.g., 1, 2, 3, etc.); […] (e.g., Cells, Incubation, Reagent, etc.); VALUE and DESCRIPTION.
1. Cells. Seed 1500 HEK293-ACE2 cells (Expi293F with stable expression of human ACE2) in 2 uL/well media (DMEM, 10% FBS, 1x L-glutamine, 1x Pen/Strep, 1 ug/ml puromycin) in white 1536-well assay plates (Greiner #782073).
2. Incubation. Incubate at 37C with 5% CO2 overnight (~16 h).
3. Compounds. Dispense 23 nL/well compounds in DMSO via pin transfer.
4. Incubation. Incubate for 1 hr at 37C 5% CO2.
5. Reagent. Dispense 2 uL/well of SARS-CoV-2-S pseudotyped particles. [a] PPs are produced with murine leukemia virus pseudotyping. [b] SARS-CoV-2-S is Wuhan-Hu-1 sequence (BEI #NR-52420) with C-terminal 19 amino acid truncation.
6. Centrifuge. […]
7. Incubation. Incubate at for 48 hr at 37C 5% CO2
8. Centrifuge. Remove supernatant with gentle centrifugation using a Blue Washer (BlueCat Bio).
9. Reagent. Dispense 4 uL/well of Bright-Glo Luciferase detection reagent (Promega #E2620).
10. Incubation. Incubate for 5 min at room temperature.
11. Detection. Read luminescence signal (Viewlux plate reader, PerkinElmer). Data was normalized with wells containing SARS-CoV-2-S PP as 100%, and wells containing bald PP (no fusion protein) as 0%.

Structure (SMILES) | activity change, negative = inhibition | outcome
CC[C@H](C)C(=O)O[C@H]1C[C@H](O)C=C2C=C[C@H](C)[C@H](CC[C@@H](O)C[C@@H](O)CC(=O)O)[C@H]21 | -12.2% | inactive
C[N+](C)(C)CCCCCC[N+](C)(C)C | -3.21% | 
CC(=O)CC/C=C(\C)CC/C=C(\C)CC/C=C(\C)CCC=C(C)C | -24.7% | 
CN1[C@@H]2CC(OC(=O)[C@H](CO)c3ccccc3)C[C@H]1[C@@H]1O[C@@H]12 (stereo not given in full) |  | inactive
CC(C)(C)C(=O)Oc1ccc(S(=O)(=O)Nc2ccccc2C(=O)NCC(=O)O)cc1 | -32.8% | inactive
C[C@H](CS)C(=O)N1CCC[C@H]1C(=O)O |  | inactive
C=C(C)[C@H]1CN[C@H](C(=O)O)[C@H]1CC(=O)O |  | inactive
O=S(=O)(O)c1ccc(O)cc1 | 2.14% | 
CC(=O)[C@H]1CC[C@H]2[C@@H]3C[C@H](C)C4=CC(=O)CC[C@]4(C)[C@H]3[C@@H](O)C[C@]12C |  | inactive
CO[C@@]1(NC(=O)C2SC(=C(C(N)=O)C(=O)O)S2)C(=O)N2C(C(=O)O)=C(CSc3nnnn3C)CS[C@@H]21 (stereo not given in full) | 4.49% | 
C=CC(N)CCC(=O)O (stereo not given) |  | inactive [at 27.1 µM]
C[C@@H](N)[C@@H](O)c1ccccc1 |  | inactive
CCCN1CCCC[C@H]1C(=O)Nc1c(C)cccc1C | -27.2% | 
C#CC(O)(C=CCl)CC (stereo not given) | -20.1% | 
CC1(C)O[C@@H]2C[C@H]3[C@@H]4CCC5=CC(=O)C=C[C@]5(C)[C@@H]4[C@@H](O)C[C@]3(C)[C@]2(C(=O)CO)O1 |  | inactive
CO[C@@H]1[C@@H](OC(N)=O)[C@@H](O)[C@H](Oc2ccc3c(O)c(NC(=O)c4ccc(O)c(CC=C(C)C)c4)c(=O)oc3c2C)OC1(C)C | 0.81% | inactive
Cc1cc(C)nc(NS(=O)(=O)c2ccc(N)cc2)n1 |  | inactive

Structure (SMILES) | activity change, negative = inhibition | outcome
C/C=C1\[C@H]2C=C(C)C[C@]1(N)c1ccc(=O)[nH]c1C2 |  | inactive
COc1ccc(C(=O)c2ccccc2)c(O)c1 |  | inactive
CC(N=C(NC#N)Nc1ccncc1)C(C)(C)C (stereo not given) | -37.8% | 
CC(NC(C)(C)C)C(=O)c1cccc(Cl)c1 (stereo not given) | -12.4% | inactive
COc1cc(C(=O)NC2CCCNC2)cc(OC)c1OC (stereo not given) | -15.8% | 
CCCCCCCCCCCCCCCCCC(=O)O | -6.11% | 
NC[C@H]1O[C@H](O[C@H]2[C@H](O[C@@H]3O[C@H](CO)[C@@H](O)[C@H]3O)C(O)[C@H](N)C[C@@H]2N)[C@H](N)[C@@H](O)[C@@H]1O (stereo not given in full) | -2.22% [at 11.3 µM] | 
O=S(=O)(O)CCS | 1.92% | inactive
C[C@@H](O)[C@H]1C(=O)N2C(C(=O)O)=C(SCCN=CN)C[C@H]12 |  | inactive
CCOC(=O)c1ccc(O)cc1 |  | inactive
NS(=O)(=O)c1cc2c(cc1C(F)(F)F)NC(Cc1ccccc1)NS2(=O)=O (stereo not given) |  | inactive
O=C(Nc1ccc(Br)cc1)c1cc(Br)cc(Br)c1O |  | inactive
CCN1CCC[C@H]1CNC(=O)c1cc(S(N)(=O)=O)ccc1OC |  | inactive
NC(=O)c1cccnc1 | -15.2% | 
O=C(NCC1CCCCN1)c1cc(OCC(F)(F)F)ccc1OCC(F)(F)F (stereo not given) | -8.95% | inactive
NC(=O)c1cc([N+](=O)[O-])cc([N+](=O)[O-])c1 | -10.7% | 
COC(=O)C1=C(C)NC(C)=C(C(=O)OCCc2ccc(N3CCN(C(c4ccccc4)c4ccccc4)CC3)cc2)C1c1cccc([N+](=O)[O-])c1 (stereo not given) | -16.7% | 
